Source: PMC10726135, “HNF4α isoforms regulate the circadian balance between carbohydrate and lipid metabolism in the liver”
Whole data set: some 18,000 sequences, median “log2 normalized intensity” near 0.36, cut for the highest 2% near 7.3. The sample as a whole holds a higher share of the highest values than the screen did.

What follows are sequences tested against T1, HNF4alpha8 (COS-7 nuclear extract) (Homo sapiens, UniProt P41235-5 1-452) (assay: protein-binding microarray; COS-7 nuclear extract on double-stranded Agilent 4x180k PBM; binding buffer, salt, pH and temperature not given in the material; high values mean tight binding). Conditions: chain copies: 2; label: 3' end of strand 1 on the slide; dsDNA, one strand shown.
T1 sequence: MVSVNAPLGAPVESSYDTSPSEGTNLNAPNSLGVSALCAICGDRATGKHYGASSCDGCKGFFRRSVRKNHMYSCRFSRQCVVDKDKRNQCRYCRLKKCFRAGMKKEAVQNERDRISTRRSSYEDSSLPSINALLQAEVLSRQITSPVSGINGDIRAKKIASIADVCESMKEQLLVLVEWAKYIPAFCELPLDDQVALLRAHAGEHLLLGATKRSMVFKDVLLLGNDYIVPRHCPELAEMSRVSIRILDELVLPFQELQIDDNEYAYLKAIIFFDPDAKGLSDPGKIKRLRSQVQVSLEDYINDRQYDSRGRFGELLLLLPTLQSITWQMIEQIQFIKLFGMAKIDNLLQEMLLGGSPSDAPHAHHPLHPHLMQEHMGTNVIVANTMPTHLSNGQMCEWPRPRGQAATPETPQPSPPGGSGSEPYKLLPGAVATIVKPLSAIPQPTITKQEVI
Outline: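 COS-7 cells were transiently transfected by CaPO4 with an expression vector for a human HNF4α isoform, and nuclear extracts were prepared from them. The extracts were applied to a custom Agilent SurePrint G3 4x180k array of double-stranded ~60-nt oligonucleotides, with ~44,000 test sequences spotted in quadruplicate. An Agilent G2565CA scanner imaged bound HNF4α at 2-µm resolution. Binding signal is the background-corrected, normalized gProcessedSignal from Agilent software.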

Sequence | binding signal [log2 normalized intensity]
CTATCTGCCTGCAGGAGAGAGCAAAGTCCAGCCTAGGGAGATTAGAGTATCGGTCGA | 8.21
AAGTCCAAAGTTCTTGGCCAGGCATGGAGAGCCTAGGGAGATTAGAGTATCGGTCGA | 2.75
CTGATGCCCTTTGGATTTAGGCAGTTTTTGGCCTAGGGAGATTAGAGTATCGGTCGA | 2.92
CACAGTGTTATTTGCTGAGGTGGGGGAGGTGCCTAGGGAGATTAGAGTATCGGTCGA | 0.772
ACAGGGAAAGTATGGGTCAGCCCTGCCATCGCCTAGGGAGATTAGAGTATCGGTCGA | -0.943
CCTTTCTACTGCCAGCCAGGGCCACCCATCGCCTAGGGAGATTAGAGTATCGGTCGA | 0.592
ATGTACATGGACTTTGAACCAAGATATGCTGCCTAGGGAGATTAGAGTATCGGTCGA | 7.68
GGAGTGTGGGGTGGTGTCAGGAGTACAGGTGCCTAGGGAGATTAGAGTATCGGTCGA | 1.12
CTTTTTGACCTTGCAGTGGCAAGGCAAAAGGCCTAGGGAGATTAGAGTATCGGTCGA | 2.28
TCCAACCTGTTCTTTTGAGCTGTGGTTAAGGCCTAGGGAGATTAGAGTATCGGTCGA | 1.73
ACAGTTCTGATACATTGGACAACTGTACTTGCCTAGGGAGATTAGAGTATCGGTCGA | 2.21
AAATGTACTGGATATAGCCAGATGTCCTTTGCCTAGGGAGATTAGAGTATCGGTCGA | 2.37
CCAGGCTGATTTAGCTATTTGACCTTCGGCGCCTAGGGAGATTAGAGTATCGGTCGA | 5.84
ATGACCTTTGACTGAGATGGGAGCAGTGCTGCCTAGGGAGATTAGAGTATCGGTCGA | 3.52
TTTAAAAACTTATCTTGTGACCTTTGACTCGCCTAGGGAGATTAGAGTATCGGTCGA | 8.96
TATGCTCTCTCTCCACCTGGAGGGACTTTGGCCTAGGGAGATTAGAGTATCGGTCGA | 3.06
GAGTTGGAGAAGAGCAAAGATCATCTGGTGGCCTAGGGAGATTAGAGTATCGGTCGA | 1.45
GCAAGGAATTCAACCCTTGTCACTTTCCCTGCCTAGGGAGATTAGAGTATCGGTCGA | 1.82
ATGGAAGGACCTTGGACTGAAGACTGGAACGCCTAGGGAGATTAGAGTATCGGTCGA | 3.17
GTGAGTGTGTTGGCAAGAGATCTGCAGGGTGCCTAGGGAGATTAGAGTATCGGTCGA | 1.02
CTGAGACAACACTCAGGATACCTAAGCCCCGCCTAGGGAGATTAGAGTATCGGTCGA | 1.33
CACAGAGCAAAGGTCATGCATAGAAGTATGGCCTAGGGAGATTAGAGTATCGGTCGA | 4.43
TTTTCTTGGACTTTGGTCATCCTTTACTTTGCCTAGGGAGATTAGAGTATCGGTCGA | 6.91
TCATTGCCTCTGGGCTTTGATGGACATTGCGCCTAGGGAGATTAGAGTATCGGTCGA | 3.92
